Compounds without any hit were thinned out: in the full panel of roughly 83,000, 20% have a hit.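 Step 1: grow cells in 96-well plates. Step 2: add test compound at a single concentration. Step 3: incubate 48 h. Step 4: record percent growth.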 Activity calls are given as the source filed them. How the source made its calls: active means growth percent below 10; inactive means the rest.

For the first assay, the system named is HOP-62 NSCLC. As to the kind of experiment: NCI-60 one-dose screen, 48 h (100 = growth as untreated, 0 = no growth, -100 = all killed). The settings on record: 10 µM.
Regarding `COc1ccc2cc([C@H](C)C(=O)NCc3ccccc3)ccc2c1`, the growth was 41.8% (inactive).

For the molecule `COc1cc(Cn2c(C(F)(F)F)cc3c(Cl)ncnc32)ccn1`, the growth is 32.1% (inactive).

In the case of `CN(C)c1cccc2c(S(=O)(=O)Nc3cccc(-c4csc(NC(=O)CCCCCN5CCN(c6cc7c(cc6F)C(=O)N(C6CCC(=O)NC6=O)C7=O)CC5)n4)c3)cccc12` (stereo unspecified), the growth is 88.5% (inactive).

Take `COc1ccc(-c2nc(S(=O)(=O)c3ccc(C)cc3)c(S(=O)(=O)CC(=O)N(C)Cc3ccccc3)o2)cc1`: the growth is 82.1% (inactive).

As for `COc1ccc(C=CC(=O)c2ccc(-n3c(C)nc4c(cnn4-c4ccccc4)c3=O)cc2)cc1`, the growth is 80.5% (inactive).

On to `O=S(=O)(Nc1ncccn1)c1ccc(-n2c(-c3ccc(Br)cc3)nc(-c3ccccc3)c2-c2ccccc2)cc1`, for which the growth was 56.8% (inactive).

On to `COc1cc(/C=C/C(=O)c2ccc(NC(=O)CSc3nnc(-c4c[nH]c5ccccc45)n3-c3ccccc3)cc2)cc(OC)c1OC`, for which the growth is 101% (inactive).

As to `CCCn1c(=O)c2[nH]c(-c3ccc(OCc4nc5ccccc5[nH]4)cc3)nc2n(CCC)c1=O`, the growth was 22.2% (inactive).

`Cc1ccc2nc(COc3ccc(C(=O)NNC(=S)NC(=O)c4ccccc4)cc3)[nH]c2c1`: the growth was 45.4% (inactive).

Turning to `COc1nccnc1NS(=O)(=O)c1ccc(NC2=C(Cl)C(=O)c3nc(C)ccc3C2=O)cc1`, the growth was 101% (inactive).

With `N#Cc1c(NC(=O)c2ccc(C(O)(C(F)(F)F)C(F)(F)F)cc2)sc2c1CCC(=O)C2`, the growth was -17% (active).

`O=C(Cn1nc(-c2ccccc2)ccc1=O)NNC(=S)NC1CCCCC1`: the growth is 104% (inactive).

Regarding `O=C(/C=C/Nc1ccccc1)c1ccc2c(c1)Nc1ccccc1S2`, the growth is 53.5% (inactive).

As to `CC1(c2ccccc2)NC(=O)N(CC(=O)Nc2ccc(C(=O)/C=C/c3ccc(Br)cc3)cc2)C1=O` (stereo unspecified), the growth was 61.9% (inactive).

For the next assay, the system named is NCI-H460 lung. The assay is described as above. The settings on record: 10 µM.
`O=c1oc2ccc(-c3ccc(F)cc3F)cc2c(=O)n1-c1ccc(F)c(Cl)c1`: the growth is -0.567% (active).

Consider `O=C(c1ccc(O)cc1)C1[C@H](c2ccccc2Br)[C@@H](c2ccccc2)NC12C(=O)Nc1ccc(Br)cc12` (stereo partly specified), for which the growth was 31.1% (inactive).

For `O=C(Nc1cccc(-c2cn(-c3ccc4oc(=O)ccc4c3)nn2)c1)Nc1cc(C(F)(F)F)cc(C(F)(F)F)c1`, the growth is 27.8% (inactive).

For `O=C1N/C(=N\c2nccs2)S/C1=C\c1cccs1`, the growth was 14.7% (inactive).

With `COc1ccc2[nH]c(O)c(N=NC(=O)COc3ccc(NC(=O)Nc4ccc(Cl)cc4)cc3)c2c1`, the growth was -48.6% (active).

Turning to `COc1ccc(OC)c(-c2cc(-c3c[nH]c4ccccc34)nc(N)c2C#N)c1`, the growth was -42.5% (active).

With `N#Cc1ccc(-c2nn(-c3ccc(C(=O)O)cc3)cc2CNc2ccc(Oc3ccccc3)cc2)cc1`, the growth is 40.2% (inactive).

With `N#Cc1ccc(-c2nn(-c3ccc(C(=O)O)cc3)cc2CNc2cc(Cl)cc(C(F)(F)F)c2)cc1`, the growth was 6.19% (active).

Turning to `CO[C@@H]1CSS[C@H]1Cn1nc(-c2ccc(Oc3ccccc3)cc2)c2c(N)ncnc21`, the growth was 77.4% (inactive).

In the case of `Cc1ccn2c(C(=O)c3ccc(Br)cc3)cc(-c3cc(-c4ccc(N(C)C)cc4)c(C#N)c(N)n3)c2c1`, the growth was 54.4% (inactive).

Take `O=c1c2ccccc2nc(COc2ccccc2)n1/N=C/c1ccc(F)cc1`: the growth was 85.4% (inactive).

Turning to `Nc1nc(Nc2ccc(Cl)cc2)nn1Cc1cccc(Br)c1`, the growth is 17.9% (inactive).

In the case of `CC(C)CCSc1nc(NC2CC2)c(C#N)c(-c2ccc(C(C)C)cc2)n1`, the growth is 120% (inactive).

As to `COc1cccc(-c2ccc(/C=N/NC(=O)c3[nH]c4ccc(Br)cc4c3-c3ccccc3)o2)c1`, the growth is 4.13% (active).

Turning to `COc1ccc2nc(Cl)c(-c3cc(-c4ccccc4)nc(=O)[nH]3)cc2c1`, the growth is 18% (inactive).

Take `COc1cc2c(c(OC)c1OC)C(=O)CC(c1cccc(NC(=O)c3cccc(N)c3)c1)O2` (stereo unspecified): the growth is 79.2% (inactive).

Take `COc1ccc(-c2nc(S(=O)(=O)c3ccccc3)c(S(C)(=O)=O)o2)cc1`: the growth was 75.9% (inactive).

As for `CN1CCN(c2ccc(C(=O)/C=C/c3ccc(C#N)cc3)cc2)CC1`, the growth is 97.1% (inactive).

Regarding `O=C(NO)c1ccc(Cn2ccc3c(NCc4ccccc4)ncnc32)cc1`, the growth is 11.1% (inactive).

Turning to `O=C(O)CCCCCCCCCCN1C(=O)/C(=C/c2cnc(-c3ccccc3)s2)SC1=S`, the growth was 29.6% (inactive).

For `Cc1cc(=O)oc2cc(OCCCCOc3ccc(/C=C/C(=O)Nc4ccccc4[N+](=O)[O-])cc3)ccc12`, the growth is 119% (inactive).

In the case of `CCOC(=O)CNC(=O)CN(Cc1ccccc1)C(=O)[C@@]1(C)CCC[C@]2(C)[C@H]3CC4C(C(C)C)=C[C@]3(CC[C@H]21)[C@@H]1C(=O)CCC(=O)[C@H]41`, the growth is 65% (inactive).

On to `Cc1ccc(-c2cc(-c3cc4ccccc4nc3Cl)[nH]c(=O)n2)cc1`, for which the growth is 0.523% (active).

For the molecule `COc1ccc2cc([C@H](C)C(=O)NCc3ccccc3)ccc2c1`, the growth was 17.7% (inactive).

For the molecule `COc1cc(Cn2c(C(F)(F)F)cc3c(Cl)ncnc32)ccn1`, the growth is 2.75% (active).

Take `CN(C)c1cccc2c(S(=O)(=O)Nc3cccc(-c4csc(NC(=O)CCCCCN5CCN(c6cc7c(cc6F)C(=O)N(C6CCC(=O)NC6=O)C7=O)CC5)n4)c3)cccc12` (stereo unspecified): the growth is 91.4% (inactive).

Consider `COc1ccc(-c2nc(S(=O)(=O)c3ccc(C)cc3)c(S(=O)(=O)CC(=O)N(C)Cc3ccccc3)o2)cc1`, for which the growth is 82.6% (inactive).

For the molecule `COc1ccc(C=CC(=O)c2ccc(-n3c(C)nc4c(cnn4-c4ccccc4)c3=O)cc2)cc1`, the growth was 97.8% (inactive).

On to `O=S(=O)(Nc1ncccn1)c1ccc(-n2c(-c3ccc(Br)cc3)nc(-c3ccccc3)c2-c2ccccc2)cc1`, for which the growth was 31.7% (inactive).

As for `COc1cc(/C=C/C(=O)c2ccc(NC(=O)CSc3nnc(-c4c[nH]c5ccccc45)n3-c3ccccc3)cc2)cc(OC)c1OC`, the growth is 91.2% (inactive).

For the molecule `CCCn1c(=O)c2[nH]c(-c3ccc(OCc4nc5ccccc5[nH]4)cc3)nc2n(CCC)c1=O`, the growth was 6.69% (active).

For the molecule `Cc1ccc2nc(COc3ccc(C(=O)NNC(=S)NC(=O)c4ccccc4)cc3)[nH]c2c1`, the growth was 20.5% (inactive).

As to `COc1nccnc1NS(=O)(=O)c1ccc(NC2=C(Cl)C(=O)c3nc(C)ccc3C2=O)cc1`, the growth is 118% (inactive).

In the case of `N#Cc1c(NC(=O)c2ccc(C(O)(C(F)(F)F)C(F)(F)F)cc2)sc2c1CCC(=O)C2`, the growth was 7.12% (active).

In the case of `O=C(Cn1nc(-c2ccccc2)ccc1=O)NNC(=S)NC1CCCCC1`, the growth is 136% (inactive).

With `O=C(/C=C/Nc1ccccc1)c1ccc2c(c1)Nc1ccccc1S2`, the growth is 62.5% (inactive).

As to `CC1(c2ccccc2)NC(=O)N(CC(=O)Nc2ccc(C(=O)/C=C/c3ccc(Br)cc3)cc2)C1=O` (stereo unspecified), the growth is 59.5% (inactive).

Values taken from PubChem BioAssay (NCI).
